Assay results: PubChem BioAssay AID1159580 (chemical genetic matrix, 2015)
The whole screen tested about 5,500 compounds, of which about 2,000 (36%) were called active. Not shown: some 18% with an inconclusive outcome. Rule as the data show it: active = normalized growth mostly below about 0.91 (no sharp cut-off); inconclusive = no clear call, values can overlap the other calls; inactive = mostly above about 0.92. This is one part of the list.

Assay: chemical genetic growth profiling, strain panel (AID 1159580);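 also: tested at 20 µM; growth read once vehicle control cultures reached saturation at 30 °C; 1 = growth at the plate median or of vehicle wells; lower values mean less growth of the strain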
Details: growth OD

Measured: normalized growth

CC[C@]12CCCN3CCc4c(n(c5ccccc45)C(=O)C1)[C@@H]32
inactive: S. cerevisiae deletion strains, locus YAL013W, strain DEP1, stronger effect = lower value 0.967 | S. cerevisiae deletion strains, locus YAL021C, strain ccr4, stronger effect = lower value 0.968 | S. cerevisiae deletion strains, locus YAL026C, strain drs2, stronger effect = lower value 1.04 | S. cerevisiae deletion strains, locus YAL030W, strain snc1, stronger effect = lower value 1.01 | S. cerevisiae deletion strains, locus YBL061C, strain skt5, stronger effect = lower value 1.01 | S. cerevisiae deletion strains, locus YBR009C, strain hhf1, stronger effect = lower value 1.01 | S. cerevisiae deletion strains, locus YBR021W, strain FUR4, stronger effect = lower value 1.07 | S. cerevisiae deletion strains, locus YBR023C, strain chs3, stronger effect = lower value 1 | S. cerevisiae deletion strains, locus YBR171W, strain sec66, stronger effect = lower value 0.999 | S. cerevisiae deletion strains, locus YBR229C, strain ROT2, stronger effect = lower value 1.02 | S. cerevisiae deletion strains, locus YBR231C, strain swc5, stronger effect = lower value 1.01 | S. cerevisiae deletion strains, locus YBR279W, strain paf1, stronger effect = lower value 1 | S. cerevisiae deletion strains, locus YCL011C, strain gbp2, stronger effect = lower value 1.01 | S. cerevisiae deletion strains, locus YCL016C, strain dcc1, stronger effect = lower value 0.983 | S. cerevisiae deletion strains, locus YCL029C, strain bik1, stronger effect = lower value 0.989 | S. cerevisiae deletion strains, locus YCL069W, strain vba3, stronger effect = lower value 1 | S. cerevisiae deletion strains, locus YCR088W, strain abp1, stronger effect = lower value 1.01 | S. cerevisiae deletion strains, locus YDL005C, strain med2, stronger effect = lower value 1 | S. cerevisiae deletion strains, locus YDL035C, strain GPR1, stronger effect = lower value 0.941 | S. cerevisiae deletion strains, locus YDL040C, strain nat1, stronger effect = lower value 1 | S. cerevisiae deletion strains, locus YDL074C, strain BRE1, stronger effect = lower value 0.9 | S. cerevisiae deletion strains, locus YDL101C, strain DUN1, stronger effect = lower value 0.977 | S. cerevisiae deletion strains, locus YDL134C, strain PPH21, stronger effect = lower value 0.951 | S. cerevisiae deletion strains, locus YDL185W, strain tfp1, stronger effect = lower value 0.953 | S. cerevisiae deletion strains, locus YDL192W, strain arf1, stronger effect = lower value 0.977 | S. cerevisiae deletion strains, locus YDR001C, strain nth1, stronger effect = lower value 0.998 | S. cerevisiae deletion strains, locus YDR069C, strain doa4, stronger effect = lower value 1.04 | S. cerevisiae deletion strains, locus YDR101C, strain arx1, stronger effect = lower value 0.98 | S. cerevisiae deletion strains, locus YDR137W, strain rgp1, stronger effect = lower value 1.15 | S. cerevisiae deletion strains, locus YDR150W, strain NUM1, stronger effect = lower value 0.988 | S. cerevisiae deletion strains, locus YDR159W, strain sac3, stronger effect = lower value 0.995 | S. cerevisiae deletion strains, locus YDR195W, strain ref2 1.01 | S. cerevisiae deletion strains, locus YDR297W, strain sur2, stronger effect = lower value 1.01 | S. cerevisiae deletion strains, locus YDR318W, strain mcm21, stronger effect = lower value 0.978 | S. cerevisiae deletion strains, locus YDR334W, strain swr1, stronger effect = lower value 1 | S. cerevisiae deletion strains, locus YDR335W, strain msn5, stronger effect = lower value 0.998 | S. cerevisiae deletion strains, locus YDR388W, stronger effect = lower value 0.993 | S. cerevisiae deletion strains, locus YDR392W, strain spt3, stronger effect = lower value 0.804 | S. cerevisiae deletion strains, locus YDR502C, strain sam2, stronger effect = lower value 0.984 | S. cerevisiae deletion strains, locus YEL003W, strain gim4, stronger effect = lower value 1 | S. cerevisiae deletion strains, locus YEL037C, strain rad23, stronger effect = lower value 0.993 | S. cerevisiae deletion strains, locus YEL061C, strain CIN8 (second series), stronger effect = lower value 1 | S. cerevisiae deletion strains, locus YEL061C, strain CIN8, stronger effect = lower value 0.992 | S. cerevisiae deletion strains, locus YER015W, strain faa2, stronger effect = lower value 0.997 | S. cerevisiae deletion strains, locus YER016W, strain bim1, stronger effect = lower value 0.999 | S. cerevisiae deletion strains, locus YER110C, stronger effect = lower value 0.975 | S. cerevisiae deletion strains, locus YER111C, strain swi4, stronger effect = lower value 0.998 | S. cerevisiae deletion strains, locus YER155C, strain BEM2 (second series), stronger effect = lower value 0.976 | S. cerevisiae deletion strains, locus YER155C, strain BEM2, stronger effect = lower value 1.01 | S. cerevisiae deletion strains, locus YER167W, strain BCK2, stronger effect = lower value 1 | S. cerevisiae deletion strains, locus YFR010W, strain ubp6, stronger effect = lower value 1.01 | S. cerevisiae deletion strains, locus YGL078C, strain dbp3, stronger effect = lower value 0.983 | S. cerevisiae deletion strains, locus YGL086W, strain mad1, stronger effect = lower value 0.992 | S. cerevisiae deletion strains, locus YGL167C, strain pmr1, stronger effect = lower value 0.98 | S. cerevisiae deletion strains, locus YGL173C, strain kem1, stronger effect = lower value 1.02 | S. cerevisiae deletion strains, locus YGL227W, strain vid30, stronger effect = lower value 1.01 | S. cerevisiae deletion strains, locus YGL240W, strain doc1, stronger effect = lower value 0.999 | S. cerevisiae deletion strains, locus YGL253W, strain hxk2, stronger effect = lower value 1.03 | S. cerevisiae deletion strains, locus YGR135W, strain pre9, stronger effect = lower value 0.97 | S. cerevisiae deletion strains, locus YGR252W, strain gcn5, stronger effect = lower value 1.03 | S. cerevisiae deletion strains, locus YHR013C, strain ard1, stronger effect = lower value 0.98 | S. cerevisiae deletion strains, locus YHR027C, strain rpn1, stronger effect = lower value 1 | S. cerevisiae deletion strains, locus YHR079C, strain IRE1 (second series), stronger effect = lower value 0.982 | S. cerevisiae deletion strains, locus YHR094C, strain hxt1, stronger effect = lower value 0.99 | S. cerevisiae deletion strains, locus YHR129C, strain ARP1, stronger effect = lower value 0.993 | S. cerevisiae deletion strains, locus YHR142W, strain chs7, stronger effect = lower value 1.01 | S. cerevisiae deletion strains, locus YHR200W, strain rpn10, stronger effect = lower value 0.981 | S. cerevisiae deletion strains, locus YIL066C, strain RNR3, stronger effect = lower value 0.987 | S. cerevisiae deletion strains, locus YIL073C, strain SPO22, stronger effect = lower value 0.692 | S. cerevisiae deletion strains, locus YIL125W, strain kgd1, stronger effect = lower value 0.989 | S. cerevisiae deletion strains, locus YIR030C, strain dcg1, stronger effect = lower value 0.978 | S. cerevisiae deletion strains, locus YJL092W, strain hpr5, stronger effect = lower value 0.997 | S. cerevisiae deletion strains, locus YJL095W, strain BCK1 (second series), stronger effect = lower value 0.996 | S. cerevisiae deletion strains, locus YJL095W, strain BCK1, stronger effect = lower value 0.956 | S. cerevisiae deletion strains, locus YJL115W, strain asf1, stronger effect = lower value 0.994 | S. cerevisiae deletion strains, locus YJL129C, strain trk1, stronger effect = lower value 1.01 | S. cerevisiae deletion strains, locus YJL134W, strain LCB3, stronger effect = lower value 0.993 | S. cerevisiae deletion strains, locus YJL154C, strain vps35, stronger effect = lower value 0.993 | S. cerevisiae deletion strains, locus YJL164C, strain tpk1, stronger effect = lower value 0.984 | S. cerevisiae deletion strains, locus YJL166W, strain qcr8, stronger effect = lower value 1.01 | S. cerevisiae deletion strains, locus YJL168C, strain set2, stronger effect = lower value 0.992 | S. cerevisiae deletion strains, locus YJL187C, strain SWE1 (second series), stronger effect = lower value 0.966 | S. cerevisiae deletion strains, locus YJL187C, strain SWE1, stronger effect = lower value 1.01 | S. cerevisiae deletion strains, locus YJR043C, strain POL32, stronger effect = lower value 0.998 | S. cerevisiae deletion strains, locus YKL009W, strain mrt4, stronger effect = lower value 0.95 | S. cerevisiae deletion strains, locus YKL068W, stronger effect = lower value 0.981 | S. cerevisiae deletion strains, locus YKL085W, strain MDH1 (second series), stronger effect = lower value 0.976 | S. cerevisiae deletion strains, locus YKL085W, strain MDH1, stronger effect = lower value 0.976 | S. cerevisiae deletion strains, locus YKL160W, strain elf1, stronger effect = lower value 0.974 | S. cerevisiae deletion strains, locus YKL190W, strain CNB1, stronger effect = lower value 0.941 | S. cerevisiae deletion strains, locus YKR001C, strain vps1, stronger effect = lower value 0.955 | S. cerevisiae deletion strains, locus YKR026C, strain gcn3, stronger effect = lower value 0.996 | S. cerevisiae deletion strains, locus YKR091W, strain srl3, stronger effect = lower value 0.996 | S. cerevisiae deletion strains, locus YLL001W, strain dnm1, stronger effect = lower value 0.956 | S. cerevisiae deletion strains, locus YLL026W, stronger effect = lower value 0.994 | S. cerevisiae deletion strains, locus YLL041C, strain sdh2, stronger effect = lower value 1.01 | S. cerevisiae deletion strains, locus YLR027C, strain aat2, stronger effect = lower value 1.01 | S. cerevisiae deletion strains, locus YLR039C, strain RIC1, stronger effect = lower value 0.741 | S. cerevisiae deletion strains, locus YLR058C, strain SHM2, stronger effect = lower value 0.991 | S. cerevisiae deletion strains, locus YLR102C, strain apc9, stronger effect = lower value 0.985 | S. cerevisiae deletion strains, locus YLR221C, strain rsa3, stronger effect = lower value 1.04 | S. cerevisiae deletion strains, locus YLR258W, strain gsy2, stronger effect = lower value 1 | S. cerevisiae deletion strains, locus YLR262C, strain YPT6 (second series), stronger effect = lower value 0.991 | S. cerevisiae deletion strains, locus YLR262C, strain YPT6, stronger effect = lower value 0.776 | S. cerevisiae deletion strains, locus YLR268W, strain sec22, stronger effect = lower value 0.971 | S. cerevisiae deletion strains, locus YLR320W, strain mms22, stronger effect = lower value 1 | S. cerevisiae deletion strains, locus YLR330W, strain CHS5, stronger effect = lower value 0.956 | S. cerevisiae deletion strains, locus YLR342W, strain FKS1, stronger effect = lower value 0.999 | S. cerevisiae deletion strains, locus YLR357W, strain rsc2, stronger effect = lower value 0.994 | S. cerevisiae deletion strains, locus YLR370C, strain arc18, stronger effect = lower value 0.996 | S. cerevisiae deletion strains, locus YLR371W, strain rom2, stronger effect = lower value 0.983 | S. cerevisiae deletion strains, locus YLR384C, strain iki3, stronger effect = lower value 1.03 | S. cerevisiae deletion strains, locus YLR418C, strain cdc73, stronger effect = lower value 0.906 | S. cerevisiae deletion strains, locus YML016C, strain PPZ1, stronger effect = lower value 1 | S. cerevisiae deletion strains, locus YML032C, strain rad52, stronger effect = lower value 0.99 | S. cerevisiae deletion strains, locus YML120C, strain ndi1, stronger effect = lower value 0.986 | S. cerevisiae deletion strains, locus YML124C, strain tub3, stronger effect = lower value 0.979 | S. cerevisiae deletion strains, locus YMR058W, strain fet3, stronger effect = lower value 1.01 | S. cerevisiae deletion strains, locus YMR078C, strain ctf18, stronger effect = lower value 0.973 | S. cerevisiae deletion strains, locus YMR125W, strain sto1, stronger effect = lower value 0.994 | S. cerevisiae deletion strains, locus YMR129W, stronger effect = lower value 1 | S. cerevisiae deletion strains, locus YMR205C, strain PFK2, stronger effect = lower value 0.991 | S. cerevisiae deletion strains, locus YMR223W, strain ubp8, stronger effect = lower value 0.968 | S. cerevisiae deletion strains, locus YMR231W, strain pep5, stronger effect = lower value 0.997 | S. cerevisiae deletion strains, locus YMR307W, strain GAS1, stronger effect = lower value 0.685 | S. cerevisiae deletion strains, locus YNL067W, strain RPL9B, stronger effect = lower value 0.906 | S. cerevisiae deletion strains, locus YNL071W, strain lat1, stronger effect = lower value 0.996 | S. cerevisiae deletion strains, locus YNL209W, strain ssb2, stronger effect = lower value 0.983 | S. cerevisiae deletion strains, locus YNL233W, strain BNI4, stronger effect = lower value 0.943 | S. cerevisiae deletion strains, locus YNL248C, strain rpa49, stronger effect = lower value 1.02 | S. cerevisiae deletion strains, locus YNL250W, strain rad50, stronger effect = lower value 0.988 | S. cerevisiae deletion strains, locus YNL271C, strain bni1, stronger effect = lower value 0.978 | S. cerevisiae deletion strains, locus YNL298W, strain CLA4, stronger effect = lower value 0.998 | S. cerevisiae deletion strains, locus YNL307C, strain MCK1, stronger effect = lower value 0.984 | S. cerevisiae deletion strains, locus YNL322C, strain KRE1 (second series), stronger effect = lower value 0.979 | S. cerevisiae deletion strains, locus YNL322C, strain KRE1, stronger effect = lower value 0.983 | S. cerevisiae deletion strains, locus YNR049C, strain mso1, stronger effect = lower value 1.01 | S. cerevisiae deletion strains, locus YNR052C, strain pop2, stronger effect = lower value 0.986 | S. cerevisiae deletion strains, locus YOL012C, strain htz1 0.684 | S. cerevisiae deletion strains, locus YOL147C, strain pex11, stronger effect = lower value 0.989 | S. cerevisiae deletion strains, locus YOR001W, strain rrp6, stronger effect = lower value 1.02 | S. cerevisiae deletion strains, locus YOR061W, strain CKA2, stronger effect = lower value 0.966 | S. cerevisiae deletion strains, locus YOR069W, strain VPS5, stronger effect = lower value 0.987 | S. cerevisiae deletion strains, locus YOR070C, strain gyp1, stronger effect = lower value 1 | S. cerevisiae deletion strains, locus YOR080W, strain dia2, stronger effect = lower value 1 | S. cerevisiae deletion strains, locus YOR083W, strain WHI5, stronger effect = lower value 0.972 | S. cerevisiae deletion strains, locus YOR106W, strain vam3, stronger effect = lower value 0.981 | S. cerevisiae deletion strains, locus YOR136W, strain idh2, stronger effect = lower value 0.977 | S. cerevisiae deletion strains, locus YOR144C, strain elg1, stronger effect = lower value 0.99 | S. cerevisiae deletion strains, locus YOR184W, strain ser1, stronger effect = lower value 0.94 | S. cerevisiae deletion strains, locus YOR265W, strain rbl2, stronger effect = lower value 0.994 | S. cerevisiae deletion strains, locus YOR270C, strain vph1, stronger effect = lower value 1.06 | S. cerevisiae deletion strains, locus YOR290C, strain snf2, stronger effect = lower value 0.98 | S. cerevisiae deletion strains, locus YOR316C, strain cot1, stronger effect = lower value 0.987 | S. cerevisiae deletion strains, locus YPL051W, strain arl3, stronger effect = lower value 0.968 | S. cerevisiae deletion strains, locus YPL078C, strain atp4, stronger effect = lower value 0.969 | S. cerevisiae deletion strains, locus YPL106C, strain sse1, stronger effect = lower value 0.973 | S. cerevisiae deletion strains, locus YPL240C, strain hsp82, stronger effect = lower value 1 | S. cerevisiae deletion strains, locus YPL241C, strain CIN2, stronger effect = lower value 0.991 | S. cerevisiae deletion strains, locus YPR119W, strain clb2, stronger effect = lower value 0.976 | S. cerevisiae deletion strains, locus YPR141C, strain kar3, stronger effect = lower value 0.977 | S. cerevisiae deletion strains, locus YPR163C, strain tif3, stronger effect = lower value 0.988 | S. cerevisiae deletion strains, locus YPR167C, strain met16, stronger effect = lower value 0.974 | S. cerevisiae deletion strains, strain wtn01, stronger effect = lower value 0.973 | S. cerevisiae strains, strain wild type, stronger effect = lower value 0.967
active: S. cerevisiae deletion strains, locus YDR162C, strain NBP2, stronger effect = lower value 0.552 | S. cerevisiae deletion strains, locus YGL248W, strain PDE1, stronger effect = lower value 0.857 | S. cerevisiae deletion strains, locus YHR030C, strain SLT2, stronger effect = lower value 0.885 | S. cerevisiae deletion strains, locus YLR342W, strain FKS1 (second series), stronger effect = lower value 1.21 [resistant]
